Results taken from PubChem BioAssay (Tox21).
Where “and” joins values, the source holds several entries; their conditions need not be identical. Equal entries are not always repeated. Results filed as inconclusive are left out. Calls of active or inactive are those of the source. Unless noted, calls follow the shape of the dose curve; as a rule, active = well fitted curve in the direction sought with a large enough effect in the repeat runs; inconclusive = weak or mixed curves; inactive = no such curve, though single readings can be large; an effect the other way counts as inactive or inconclusive.

Tests used:
[1] = qHTS assay to identify aromatase inhibitors - cell viability counter screen (AID 743084);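 also: cells stimulated with testosterone during compound exposure; nearly all actives have a fitted effect of over 55% in size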; also: potency is read from the fitted curve at half-maximal effect
[2] = molecular target: Aryl hydrocarbon receptor (Homo sapiens) (UniProt P35869); experiment: qHTS assay to identify small molecule that activate the aryl hydrocarbon receptor (AhR) signaling pathway (AID 743085); also: nearly all actives have a fitted effect of over 15% in size; also: potency is read from the fitted curve at half-maximal effect;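 as to activation: HG2L7.5c1 human HepG2 liver cells with stably integrated DRE-driven firefly reporter; series mostly up to about 70 µM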
Sequence of Aryl hydrocarbon receptor (Homo sapiens) (P35869 whole entry, looked up): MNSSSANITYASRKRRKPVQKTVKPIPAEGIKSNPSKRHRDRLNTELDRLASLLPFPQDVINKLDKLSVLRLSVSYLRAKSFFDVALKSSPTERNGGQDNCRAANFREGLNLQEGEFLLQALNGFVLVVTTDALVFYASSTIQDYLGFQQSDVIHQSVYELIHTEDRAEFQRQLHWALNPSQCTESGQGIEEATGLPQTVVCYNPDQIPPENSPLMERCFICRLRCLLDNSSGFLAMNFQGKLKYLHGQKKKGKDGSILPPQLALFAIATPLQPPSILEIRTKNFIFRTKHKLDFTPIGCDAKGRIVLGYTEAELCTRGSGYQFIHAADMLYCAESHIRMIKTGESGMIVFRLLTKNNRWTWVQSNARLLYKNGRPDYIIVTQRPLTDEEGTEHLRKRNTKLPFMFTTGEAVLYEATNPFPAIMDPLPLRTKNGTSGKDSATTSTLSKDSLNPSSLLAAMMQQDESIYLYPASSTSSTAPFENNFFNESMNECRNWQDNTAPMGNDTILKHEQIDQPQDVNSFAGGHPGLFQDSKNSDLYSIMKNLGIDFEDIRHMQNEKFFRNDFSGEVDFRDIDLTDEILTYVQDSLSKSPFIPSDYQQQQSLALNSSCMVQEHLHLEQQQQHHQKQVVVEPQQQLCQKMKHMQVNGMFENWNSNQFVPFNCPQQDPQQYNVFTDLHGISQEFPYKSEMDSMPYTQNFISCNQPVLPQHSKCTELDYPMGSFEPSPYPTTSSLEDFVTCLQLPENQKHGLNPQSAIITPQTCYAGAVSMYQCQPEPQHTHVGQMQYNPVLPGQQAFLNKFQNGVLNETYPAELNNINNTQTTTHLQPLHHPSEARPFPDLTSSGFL
How it was run: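 Luminescence read-out: ONE-Glo reagent, 30 min at room temperature, in HG2L7.5c1 HepG2 reporter cells treated 24 h at 37C. Viability was measured beforehand by CellTiter-Fluor fluorescence after 30 min at 37C.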

[3] = qHTS assay for small molecule agonists of the antioxidant response element (ARE) signaling pathway - cell viability counter screen (AID 743203; calls by dose curve; also: nearly all actives have a fitted effect of over 55% in size; also: potency is read from the fitted curve at half-maximal effect)
How it was run: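 Cells (ARE-bla HepG2, 2,000/well) receive DMSO-dissolved compounds after a 5 hrs rest. Plates incubate 16 hrs at 37C/5% CO2. CellTiter-Glo luminescence is then recorded after 30 min at room temperature.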

[4] = qHTS assay for small molecule activators of the heat shock response signaling pathway - cell viability counter screen (AID 743209); also: nearly all actives have a fitted effect of over 50% in size; also: potency is read from the fitted curve at half-maximal effect
How it was run: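 Quantitative HTS format, Tox21 10K library. HeLa cells carrying an HSE-driven beta-lactamase reporter were treated 5 h at 37 C, then assessed for viability by CellTiter-Glo luminescence.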

[5] = qHTS assay to identify small molecule agonists of the peroxisome proliferator-activated receptor delta (PPARd) signaling pathway - cell viability counter screen (AID 743211); also: nearly all actives have a fitted effect of over 55% in size; also: potency is read from the fitted curve at half-maximal effect
How it was run: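 Read-out: CellTiter-Glo luminescence, 30 min RT, measured in the same wells as the beta-lactamase reporter. Cells: GeneBLAzer PPAR delta UAS-bla HEK293H, 3000 cells/well, compound exposure 17 h at 37C.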

[6] = molecular target: Peroxisome proliferator-activated receptor delta (Homo sapiens) (UniProt Q03181); experiment: qHTS assay to identify small molecule agonists of the peroxisome proliferator-activated receptor delta (PPARd) signaling pathway (AID 743212; calls by dose curve)
Sequence of Peroxisome proliferator-activated receptor delta (Homo sapiens) (Q03181 whole entry, looked up): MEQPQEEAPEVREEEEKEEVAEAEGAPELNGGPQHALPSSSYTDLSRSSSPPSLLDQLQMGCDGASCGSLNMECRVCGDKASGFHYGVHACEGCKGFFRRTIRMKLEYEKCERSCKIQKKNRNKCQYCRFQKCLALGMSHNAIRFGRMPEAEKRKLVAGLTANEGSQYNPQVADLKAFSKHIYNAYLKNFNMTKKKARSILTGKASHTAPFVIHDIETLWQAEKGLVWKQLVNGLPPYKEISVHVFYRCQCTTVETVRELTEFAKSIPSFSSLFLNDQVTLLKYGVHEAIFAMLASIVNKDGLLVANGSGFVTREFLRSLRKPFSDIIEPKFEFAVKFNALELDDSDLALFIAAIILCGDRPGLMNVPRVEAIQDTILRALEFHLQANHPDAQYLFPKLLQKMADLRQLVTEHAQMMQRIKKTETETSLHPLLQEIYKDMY
How it was run: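 GeneBLAzer UAS-bla HEK293H cells carrying a PPARδ construct were exposed to compounds at 37 °C. Beta-lactamase activity was read by FRET fluorescence after 2 h at room temperature with LiveBLAzer B/G substrate.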

[7] = qHTS assay to identify small molecule antagonists of the peroxisome proliferator-activated receptor delta (PPARd) signaling pathway - cell viability counter screen (AID 743213); also: nearly all actives have a fitted effect of over 50% in size; also: potency is read from the fitted curve at half-maximal effect
How it was run: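 Luminescence from CellTiter-Glo, added after the bla read and incubated 30 min at room temperature, gives viability of HEK293H PPARd-bla cells exposed to compounds for 17 h at 37 C with 300 nM L165041.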

[8] = molecular target: Peroxisome proliferator-activated receptor delta (Homo sapiens) (UniProt Q03181); experiment: qHTS assay to identify small molecule antagonists of the peroxisome proliferator-activated receptor delta (PPARd) signaling pathway (AID 743215; active = well fitted inhibition curve with a large enough effect in the signal ratio in the repeat runs, not every such curve was filed as active; the % refers to the signal ratio;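 also: cells stimulated with agonist L165041 at 300 nM final during compound exposure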; also: potency is read from the fitted curve at half-maximal effect)
How it was run: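 Antagonist-mode beta-lactamase reporter screen: HEK293H cells with UAS-bla under PPARd control, stimulated by 300 nM L165041 (final) alongside test compound for 17 h at 37 C, then FRET fluorescence after 2 h substrate incubation.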

[9] = molecular target: Bile acid receptor (Homo sapiens) (UniProt Q96RI1); experiment: qHTS assay to identify small molecule antagonists of the farnesoid-X-receptor (FXR) signaling pathway (AID 743217; active = well fitted inhibition curve with a large enough effect in the signal ratio in the repeat runs, not every such curve was filed as active; the % refers to the signal ratio; also: potency is read from the fitted curve at half-maximal effect)
Sequence of Bile acid receptor (Homo sapiens) (Q96RI1 whole entry, looked up): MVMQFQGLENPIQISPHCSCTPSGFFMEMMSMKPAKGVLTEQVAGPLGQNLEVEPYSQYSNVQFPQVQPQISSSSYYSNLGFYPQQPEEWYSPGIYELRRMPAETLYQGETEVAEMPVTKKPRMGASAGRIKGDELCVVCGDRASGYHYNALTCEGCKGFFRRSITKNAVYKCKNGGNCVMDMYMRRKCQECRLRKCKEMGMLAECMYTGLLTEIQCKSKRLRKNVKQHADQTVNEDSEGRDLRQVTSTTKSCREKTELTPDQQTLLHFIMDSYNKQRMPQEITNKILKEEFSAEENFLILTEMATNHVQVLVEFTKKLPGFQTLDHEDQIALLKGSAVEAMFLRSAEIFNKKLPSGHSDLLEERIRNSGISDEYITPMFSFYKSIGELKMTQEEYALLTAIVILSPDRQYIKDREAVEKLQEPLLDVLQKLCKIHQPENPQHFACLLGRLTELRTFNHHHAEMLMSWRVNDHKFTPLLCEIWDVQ
How it was run: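 Beta-lactamase reporter under UAS control in HEK 293T cells; compound exposure 16 h at 37 °C in the presence of chenodeoxycholic acid (50 uM final); signal from B/G FRET substrate after 2 h at room temperature.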

[10] = qHTS assay to identify small molecule agonists of the farnesoid-X-receptor (FXR) signaling pathway - cell viability counter screen (AID 743218); also: nearly all actives have a fitted effect of over 45% in size; also: potency is read from the fitted curve at half-maximal effect
How it was run: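 In GeneBLAzer FXR-UAS-bla HEK 293T cells, compounds act for 16 h at 37 C. Cell viability is then scored in the reporter wells by CellTiter-Glo, 30 min at RT, luminescence.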

[11] = qHTS assay to identify small molecule antagonists of the farnesoid-X-receptor (FXR) signaling pathway - cell viability counter screen (AID 743221; active = well fitted cell-killing curve with a large enough effect in the repeat runs, not every such curve was filed as active; also: nearly all actives have a fitted effect of over 50% in size; also: potency is read from the fitted curve at half-maximal effect)
How it was run: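 HEK 293T FXR-bla cells, 5 h pre-incubation; compound + CDCA 50 uM final, 16 h, 37 C; beta-lactamase FRET read first, then CellTiter-Glo luminescence, 30 min RT.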

[12] = qHTS assay to identify small molecule that activate the aryl hydrocarbon receptor (AhR) signaling pathway - cell viability counter screen (AID 743086); also: nearly all actives have a fitted effect of over 45% in size; also: potency is read from the fitted curve at half-maximal effect
How it was run: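 HepG2-AhR-luc (HG2L7.5c1) cells, 4000/well, treated 24 h at 37 C with compound; viability measured as CellTiter-Fluor fluorescence after 30 min in the same wells as the luciferase read.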

[13] = qHTS assay to identify small molecule antagonists of the peroxisome proliferator-activated receptor gamma (PPARg) signaling pathway - cell viability counter screen (AID 743194); also: nearly all actives have a fitted effect of over 55% in size; also: potency is read from the fitted curve at half-maximal effect
How it was run: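 Cytotoxicity counter screen in PPARg-bla HEK293H cells, same wells as reporter assay. Compounds plus 50 nM rosiglitazone (final) for 17 h at 37 C, then viability read by CellTiter-Glo luminescence.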

[14] = molecular target: Bile acid receptor (Homo sapiens) (UniProt Q96RI1); experiment: qHTS assay to identify small molecule agonists of the farnesoid-X-receptor (FXR) signaling pathway (AID 743220; active = well fitted activation curve with a large enough effect in the signal ratio in the repeat runs, not every such curve was filed as active; the % refers to the signal ratio)
How it was run: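 Beta-lactamase reporter under UAS control in GeneBLAzer FXR HEK 293T cells (5000/well) measured with LiveBLAzer FRET substrate after 2 h at room temperature. Compound exposure lasted 16 h at 37C.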

[15] = molecular target: Vitamin D3 receptor (Homo sapiens) (UniProt P11473); experiment: qHTS assay to identify small molecule antagonists of the vitamin D receptor (VDR) signaling pathway (AID 743223; active = well fitted inhibition curve with a large enough effect in the signal ratio in the repeat runs, not every such curve was filed as active; the % refers to the signal ratio)
Sequence of Vitamin D3 receptor (Homo sapiens) (P11473 whole entry, looked up): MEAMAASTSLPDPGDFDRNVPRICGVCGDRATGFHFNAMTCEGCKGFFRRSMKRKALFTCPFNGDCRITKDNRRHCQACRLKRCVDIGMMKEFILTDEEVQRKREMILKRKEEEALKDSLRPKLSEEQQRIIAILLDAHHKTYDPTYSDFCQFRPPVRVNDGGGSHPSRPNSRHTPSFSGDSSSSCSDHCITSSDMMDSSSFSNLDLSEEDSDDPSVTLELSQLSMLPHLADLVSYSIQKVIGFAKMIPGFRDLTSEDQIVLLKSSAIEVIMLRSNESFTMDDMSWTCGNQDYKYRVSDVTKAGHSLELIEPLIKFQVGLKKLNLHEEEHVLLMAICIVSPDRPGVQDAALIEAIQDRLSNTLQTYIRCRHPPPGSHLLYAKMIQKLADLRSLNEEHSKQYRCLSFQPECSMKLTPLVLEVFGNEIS
How it was run: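 Beta-lactamase reporter read-out: FRET substrate fluorescence after 2 h at room temperature, following 16 h exposure of VDR-bla cells to test compound plus 3 nM (final) 1alpha,25-dihydroxyvitamin D3 agonist at 37C.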

[16] = molecular target: Peroxisome proliferator-activated receptor gamma (Homo sapiens) (UniProt P37231); experiment: qHTS assay to identify small molecule agonists of the peroxisome proliferator-activated receptor gamma (PPARg) signaling pathway (AID 743094; active = well fitted activation curve with a large enough effect in the signal ratio in the repeat runs, not every such curve was filed as active; the % refers to the signal ratio)
Sequence of Peroxisome proliferator-activated receptor gamma (Homo sapiens) (P37231 whole entry, looked up): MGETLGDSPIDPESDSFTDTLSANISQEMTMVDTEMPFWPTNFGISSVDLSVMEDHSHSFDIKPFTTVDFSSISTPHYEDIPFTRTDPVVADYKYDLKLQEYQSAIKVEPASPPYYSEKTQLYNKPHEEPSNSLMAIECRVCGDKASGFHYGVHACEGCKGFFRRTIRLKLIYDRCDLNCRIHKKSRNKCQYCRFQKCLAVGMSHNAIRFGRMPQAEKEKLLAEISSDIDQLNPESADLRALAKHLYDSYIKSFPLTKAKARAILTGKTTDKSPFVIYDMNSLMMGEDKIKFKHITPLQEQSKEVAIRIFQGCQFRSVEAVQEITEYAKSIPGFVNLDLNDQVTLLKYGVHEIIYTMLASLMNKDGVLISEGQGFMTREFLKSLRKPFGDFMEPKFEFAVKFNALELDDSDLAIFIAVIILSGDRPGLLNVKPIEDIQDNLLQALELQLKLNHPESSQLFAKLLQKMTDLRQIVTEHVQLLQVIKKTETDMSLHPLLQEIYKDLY
How it was run: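 Stably transfected HEK293H cells (GeneBLAzer PPARg UAS-bla) were incubated with test substances for 17 h at 37C after a 5 h pre-incubation; beta-lactamase activity was then detected by FRET substrate fluorescence.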

[17] = molecular target: Peroxisome proliferator-activated receptor gamma (Homo sapiens) (UniProt P37231); experiment: qHTS assay to identify small molecule antagonists of the peroxisome proliferator-activated receptor gamma (PPARg) signaling pathway (AID 743191; calls by dose curve; also: series mostly up to about 63 µM; nearly all actives have a fitted effect of over 30% in size)
How it was run: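 GeneBLAzer PPARg UAS-bla HEK293H cells, 5 h post-plating, exposed to compounds 17 h at 37C. LiveBLAzer B/G FRET substrate added for 1 h at room temperature; beta-lactamase reporter read by fluorescence intensity.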

[18] = qHTS assay for small molecule agonists of the antioxidant response element (ARE) signaling pathway (AID 743202; active = well fitted activation curve with a large enough effect in the signal ratio in the repeat runs, not every such curve was filed as active; the % refers to the signal ratio; also: potency is read from the fitted curve at half-maximal effect)
How it was run: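 ARE-bla HepG2 cells (beta-lactamase reporter under the antioxidant response element), plated 5 hours, then exposed to compounds 16 hours at 37 C. LiveBLAzer B/G FRET substrate added for 2 hours at room temperature; fluorescence intensity read.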

[19] = molecular target: Vitamin D3 receptor (Homo sapiens) (UniProt P11473); experiment: qHTS assay to identify small molecule agonists of the vitamin D receptor (VDR) signaling pathway (AID 743222; calls by dose curve)
How it was run: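 Agonist activity measured in VDR-bla reporter cells. Exposure 16 h, 37C, 5% CO2; detection by B/G FRET substrate, 2 h RT.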

[20] = qHTS assay for small molecule activators of the heat shock response signaling pathway (AID 743210; active = well fitted activation curve with a large enough effect in the signal ratio in the repeat runs, with a control signal flat, not every such curve was filed as active; the % refers to the signal ratio; also: series mostly up to about 63 µM)
How it was run: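 HSE-bla HeLa cells (beta-lactamase reporter under heat shock response elements), plated overnight, then exposed to compounds 5 h at 37 C; LiveBLAzer B/G FRET substrate added, 2.5 h at room temperature, fluorescence intensity read.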

Measured: Potency
% is scaled to controls: 0 for no effect and ±100 for the full control effect.

CC1=C(/C=C/C(C)=C/C=C/C(C)=C/C=O)C(C)(C)CCC1
active: [1] 30.5 µM | [3] 60.8 µM | [4] 34.5 µM | [5] 12.2 µM | [7] 43.4 µM | [8] 48.7 µM | [9] 61.3 µM | [10] 21.8 µM | [11] 48.7 µM
inactive: [2] | [6]

S=c1[nH]c2ccccc2s1
inactive: [1] | [12] | [3] | [5] | [6] | [7] | [11]

CCOC(=O)/C=C(C)/C=C/C=C(C)/C=C/c1c(C)cc(OC)c(C)c1C
inactive: [1] | [12] | [13] | [3] | [4] | [5] | [7] | [10] | [11]

CC[C@H]1O[C@]2(CC[C@@H]1C)C[C@@H]1C[C@@H](C/C=C(\C)C[C@@H](C)/C=C/C=C3\CO[C@@H]4[C@H](O)C(C)=C[C@@H](C(=O)O1)[C@]34O)O2
active: [1] 27.1 µM | [13] 19.3 µM | [3] 21.5 µM | [4] 6.85 µM | [5] 17.2 µM | [7] 15.3 µM | [10] 21.7 µM | [11] 17.2 µM
inactive: [2]

CCC(C)Nc1ccc(NC(C)CC)cc1 (centres undefined)
active: [1] 8.8 µM | [12] 55.5 µM | [13] 12.5 µM | [3] 7.84 µM | [4] 22.3 µM | [5] 12.5 µM | [7] 22.3 µM | [10] 22.3 µM | [11] 35.3 µM
inactive: [14]

Cc1ccc2oc(CN(Cc3ccccc3)C(=O)Nc3c(F)cc(F)cc3F)c(-c3ccc(Cl)cc3)c2c1
inactive: [1] | [12] | [13] | [3] | [5] | [7] | [10] | [14] | [11] | [15]

c1cc(C(c2ccc(OCC3CO3)cc2)c2ccc(OCC3CO3)cc2)ccc1OCC1CO1 (centres undefined)
inactive: [2] | [4] | [7] | [11]
active: [1] 54.5 µM | [13] 21.9 µM | [5] 54.9 µM

CCC1OCC(COc2ccc(Oc3ccccc3)cc2)O1 (centres undefined)
active: [18] 61.1 µM
inactive: [1] | [12] | [16] | [17] | [13] | [3] | [5] | [11] | [19] | [15]

CCOc1ccc2nc3cc(N)ccc3c(N)c2c1
active: [2] 11.9 µM
inactive: [12] | [13] | [7] | [8] | [10]

O=C(NOCC1CC1)c1ccc(F)c(F)c1Nc1ccc(I)cc1Cl
active: [13] 13.3 µM | [4] 29.8 µM
inactive: [2] | [16] | [7] | [10] | [11] | [19] | [15]

COc1cccc2c1C(=O)c1c(O)c3c(c(O)c1C2=O)C[C@@](O)(C(=O)CO)C[C@@H]3O[C@H]1C[C@H](N)[C@H](O[C@@H]2CCCCO2)[C@H](C)O1
inactive: [20] | [5] | [6] | [7] | [10] | [11]
active: [1] 13.3 µM | [12] 6.68 µM

N#CSc1ccc(N)c([N+](=O)[O-])c1
inactive: [3] | [4] | [14]
active: [1] 38.8 µM | [5] 55.3 µM | [7] 49.3 µM

O=c1cccccc1O
inactive: [2] | [12] | [13] | [3] | [6] | [9] | [10] | [14] | [11] | [15]

NC(=NCCCCCCN=C(N)/N=C(\N)Nc1ccc(Cl)cc1)/N=C(\N)Nc1ccc(Cl)cc1
active: [7] 19.8 µM [middle of 4 runs] | [11] 19.4 µM and 43.4 µM
inactive: [2] | [12] | [16]

CC(C)n1nc(-c2cc3cc(O)ccc3[nH]2)c2c(N)ncnc21
inactive: [3] | [6] | [11]
active: [2] 3.76 µM | [12] 0.75 µM | [5] 13.3 µM

CCOC(=O)c1nc(C(Cl)(Cl)Cl)n(-c2ccc(Cl)cc2Cl)n1
inactive: [2] | [16] | [14] | [19]
active: [12] 61.1 µM | [3] 24.3 µM | [7] 49 µM

NC(=O)N1C(=O)C(C(=O)c2cc(Cl)cs2)c2cc(F)c(Cl)cc21 (centres undefined)
active: [2] 24.3 µM | [12] 12.2 µM | [13] 13.8 µM | [3] 8.63 µM | [5] 17.4 µM | [7] 15.5 µM | [8] 13.8 µM | [10] 3.89 µM | [11] 24.5 µM

CCCN(CCC)C(=O)C(CCC(=O)OCCCN1CCN(CCOC(=O)Cc2c(C)n(C(=O)c3ccc(Cl)cc3)c3ccc(OC)cc23)CC1)NC(=O)c1ccccc1 (centres undefined)
active: [2] 29.8 µM | [12] 21.1 µM | [7] 21.1 µM | [8] 26.6 µM | [10] 16.8 µM | [11] 26.6 µM
inactive: [18] | [3] | [14]

O=C1CCCCCN1SSN1CCCCCC1=O
inactive: [2] | [12] | [16] | [17] | [13] | [18] | [3] | [4] | [5] | [6] | [7] | [9] | [14] | [11] | [15]
